PubChem BioAssay AID1347416 (National Center for Advancing Translational Sciences (NCATS), 2020)
In all, about 4,100 compounds went through this assay and about 1,600 (39%) were called active. Another 25% or so got no clear call; they are omitted. This is one part of the list. Values without a mark were called inactive. The call rests on the fitted dose curve; in most records, active means well fitted inhibition curve with a large enough effect; inconclusive means small, poorly fitted or top-dose-only effect; inactive means no such curve, though single readings can be large or run the other way.

Assay: qHTS Validation assay for Inhibitors of Plasmodium falciparum Dd2 growth in vitro; further: nearly all actives have a fitted effect of over 70% in size
Details: P. falciparum Dd2 in RBCs, SYBR Green growth, 72 h; series mostly up to 28.7 µM; activity change, negative = inhibition: at the top concentration
Text: Malaria, a parasitic disease spread to humans through the bite of a Plasmodium infected Anopheles mosquito, continues to be a global health burden affecting millions of people, with an estimated 228 million cases and 405,000 deaths in 2018. Concerns about safety and limitations of current antimalarial treatments strongly emphasize the need to develop new therapeutic options. The scarce number of chemotypes and validated drug targets with efficacy against the liver stage, have hindered development of new antimalarials. To address this, a chemoprophylactic drug discovery effort was conducted through a combined phenotypic high-throughput asexual blood stage and liver stage screen, providing a robust foundation to identify liver-stage active lead chemotypes. Compounds were initially screened against Plasmodium falciparum Dd2 strain parasites using a in vitro SYBRGreen-1 based 72 hr proliferation assay to identify novel chemotypes to advance to liver stage assays. NIH/NCATS Early Translation Branch Assay Submitter (PI): Anton Simeonov Ph.D.
[…] Assay Protocol: PROTOCOL TABLE (as described by Inglese et al., 2007) SEQUENCE No. (e.g., 1, 2, 3, etc.); PARAMETER (e.g., Cells, Incubation, Reagent, etc.); VALUE; DESCRIPTION SEQUENCE, Parameter, Description 1; Reagent; 3 uL complete malaria growth medium, 1536 TC treated Black clear bottom plate 2; Controls; 23 nL positive control artesunate (300 nM final) to column 1; Neutral control DMSO to columns 2-4 3; Compound; 23 nL of compounds in dose response concentration (29 uM to 0.5 nM final) 4; Reagent; 5 uL malaria infected red blood cells (2.5% hematocrit final, 0.3% parasitemia 5; Time; 72 hours at 37C (5% O2, 5% CO2, 90% N2; 95% Rh) 6; Reagent; 2 uL lysis buffer/SYBRGreen-1, 25 sec shake immediately following dispense 7; Time; ~16 hours at 37C (5% O2, 5% CO2, 90% N2; 95% Rh) 8; Detector; EnVision (PerkinElmer) bottom read at 485/14nm excitation and 535/25 nm emission NOTES (numbers refer to sequence above): 1; Complete Malaria Growth Media: 1X RPMI-1640 w/L-glutamine, 5.5g/L Albumax II, 367 uM Hypoxanthine, 25 mM HEPES, 0.25% Sodium Bicarbonate, 35 uM Gentamicin sulfate 2; Controls were added using the Kalypsis Pintool (Wako USA) equipped with 1536 pinhead 3; Compounds were added in a 7-point, titration with a high final concentration of 29 uM by Pintool from seven inter-plate titrations of library plates and two DMSO control plates at the beginning and end (see Yasgar et al., 2008). 4; Red blood cells infected with Plasmodium falciparum Dd2 parasites were used. 6; Lysis buffer: 20 mM Tris-HCl, 10 mM EDTA, 0.16% Saponin, 1.6% Triton-X, 10X SYBR Green. REFERENCE: Inglese J, Shamu CE, Guy RK. 2007. Reporting data from high-throughput screening of small-molecule libraries. Nat Chem Biol. doi:10.1038/nchembio0807-438 Yasgar A, Shinn P, Jadhav A, Auld D, Michael S, Zheng W, Austin CP, Inglese J, Simeonov A. 2008. Compound Management for Quantitative High-Throughput Screening. J Lab Autom 13:79-89. doi:10.1016/j.jala.2007.12.004
On the % scale 0 is the no-effect control and ±100 the full control effect; potency means the concentration at half of the fitted maximal effect.

Compound | Potency | activity change, negative = inhibition
c1csc(-c2nc3nccc(-c4cc5ccccc5o4)n3n2)c1 |  | 16.8%
CCOc1ccc(-c2cc3c(=O)n(CCNC(=O)c4ccccc4OC)ccn3n2)cc1 |  | -7.19%
O=S(=O)(c1ccc(Cl)cc1)N1CCN(Cc2ccc(O)c3ncccc23)CC1 | 13.3 µM (active) | 
CC(C)(C)c1ccc(C(=O)N2CCN(C(=O)c3nnn4c3COC(c3ccccc3)C4)CC2)cc1 (centres undefined) | 10.6 µM (active) | 
O=C(c1ccccc1OCC1CCCN(Cc2ccncc2F)C1)N1CCCC1 (centres undefined) | 10.6 µM (active) | 
OC(CN1CCC(Cc2ccc(F)cc2)CC1)c1ccc(Cl)cc1 (centres undefined) |  | -97.7%
CCOCCCn1c(SCC(=O)NCCCOC)nc2c(sc3ccccc32)c1=O |  | 59%
O=C1CCC2(CCN1)CCN(C(=O)C1CCCCC1)CC2 |  | 5.58%
O=c1c2ccccc2sc2nc(C3CCCCC3)n(Cc3ccco3)c(=O)c12 | 7.5 µM (active) | 
c1ccc2sc(Sc3ncnc4sccc34)nc2c1 | 0.944 µM (active) | 
CCOc1ccccc1NC(=O)Cn1c(-c2ccc(Cl)cc2)noc1=O | 5.96 µM (active) | 
Cc1ccc(CN2CCC(CNC(=O)c3cnn(-c4ccc(C)cc4)c3C3CCN(C(=O)OC(C)(C)C)CC3)CC2)cc1 | 8.41 µM (active) | 
Oc1ccc(CN2CC(CNc3ccccc3)C3(C2)CN(c2ccccc2)C3)cc1 (centres undefined) | 0.611 µM (active) | 
CCOc1cccc(CC(=O)Nc2ccc3nc(N4CCCCC4)cc(C)c3c2)c1OCC | 6.68 µM (active) | 
COc1ccccc1C(=O)N1CCC2(CC1)OC(=O)N(Cc1ccccc1C#N)C2(C)c1ccccc1 (centres undefined) | 15 µM (active) | 
CC(C)c1ccccc1NC(=O)C(Cc1c[nH]c2ccccc12)NC(=O)OC(C)(C)C (centres undefined) |  | -18.5%
Cc1ccc(CN2CCCN(Cc3ccncc3)C(c3ccccc3)CC(=O)NCC2)o1 (centres undefined) | 7.5 µM (active) | 
CCOC(=O)C(C)/C(C)=N/NC(N)=S (centres undefined) | 2.66 µM (active) | 
CCCc1c(C)[nH]c2ccccc2c1=O | 7.5 µM (active) | 
Cc1cccc(C(=O)NCc2nnc3c(-c4nc(C(C)C)no4)cccn23)c1 |  | -3.28%
COc1ccc(CNC[C@H]2COCc3nc4cc(C(F)(F)F)ccc4n32)cn1 |  | 14.2% [at 43.1 µM]
Cc1ccc(Cl)cc1N1CCN(C(=O)c2ccc3c(c2)N(Cc2ccccc2F)C(=O)c2ccccc2S3(=O)=O)CC1 | 5.31 µM (active) | 
CCOC(=O)c1c(NC(=O)CSc2cn(CCNC(=O)c3cccc(C(F)(F)F)c3)c3ccccc23)sc2c1CCC2 |  | 9.72%
CN(C)c1cccc(C(=O)N2CCC(c3n[nH]c(=O)n3-c3ccccc3)CC2)c1 |  | -10.6%
CCCN1CCN(CCCNC(=O)c2ccc3c(c2)sc2nc(-c4ccc(OC)cc4)cn23)CC1 | 4.73 µM (active) | 

Compound | Potency | activity change, negative = inhibition
COc1cccc(CN2CCC3(CC2)Cc2ccccc2NC3=O)c1 |  | -8.07%
O=C(NCCc1cccnc1)c1ccc(-c2nnc3ccc(NC(=O)C4CCC4)cn23)cc1 | 6.68 µM (active) | 
Cn1nc(-c2nncn2CC2CC2)c2c1CCN(C(=O)c1[nH]nc3c1COc1ccccc1-3)C2 |  | -23.7%
C[C@]1(CO)[C@H]2Cc3sc(NC(=O)c4cccc(F)c4)nc3[C@@H](CC(=O)N3CCOCC3)[C@]2(C)CC[C@H]1O | 8.41 µM (active) | 
CN(C)c1ccc(-c2ccnc(N[C@H]3CO[C@H]4[C@@H]3OC[C@@H]4NC(=O)NCc3ccccc3)n2)cc1 |  | 0.409%
Cc1cc(Nc2ccccc2)nc2cc(O)ccc12 | 0.422 µM (active) | 
CCN1C(=O)C2(CCN(S(=O)(=O)c3ccc(Cl)cc3C)CC2)c2ccccc21 | 5.31 µM (active) | 
Cc1nn(-c2ccccc2)nc1C(=O)Oc1cc(C(F)(F)F)nn1-c1ccccc1 |  | 11.3%
Cc1cn(-c2cc(C(=O)Nc3ccc(C)c(NC(=O)C(=O)c4c[nH]c5ccccc45)c3)cc(C(F)(F)F)c2)cn1 | 2.11 µM (active) | 
Cc1ccc(NC(=O)c2cnc(-c3ccccc3)nc2-c2ccncc2)c(Br)c1 | 9.44 µM (active) | 
Cc1ccc(C)c(OCC(=O)Nc2cc(C(=O)O)cc(C(=O)O)c2)c1 |  | -0.159%
Cc1nnc(SCC(=O)Nc2nccs2)o1 |  | 35.8%
Cc1c(O)c(CN2CCCC2)cc2c1oc(=O)c1ccccc12 | 2.66 µM (active) | 
COc1ccccc1S(=O)(=O)Cc1ccc(C(=O)NCc2cccs2)o1 |  | 5.1%
CC(=O)NCCNC[C@@H]1C=C(C)[C@H](Cc2nnc(-c3ccccc3)o2)C[C@H]1C(C)C | 17.2 µM (active) | 
CN(C)c1ccc2ncc(Nc3ccc(Oc4ccccc4)cc3)n2n1 | 8.63 µM (active) | 
CC(C)CCN1CCC2(CC1)CC(=O)N(c1ccccc1)c1ccccc1O2 |  | -9.65%
O=C(CCc1cc(Cl)no1)N1CCc2nc3cc(-c4ccccc4)[nH]n3c(=O)c2C1 |  | -14.8%
COc1ccc(/C=N/Nc2cc(C)nc3ccccc23)cc1 | 2.11 µM (active) | 
COc1ccccc1NS(=O)(=O)c1cc(NC(=O)c2cccc(S(=O)(=O)N(C)C)c2)ccc1N1CCOCC1 | 7.5 µM (active) | 
OC(CNCc1cccc(Cl)c1)c1ccccc1 (centres undefined) | 4.73 µM (active) | 
Cc1cn2nc(C(=O)Nc3ccc4c(c3)OCCO4)cc2c(N2CCCC2)n1 |  | 0%
Cc1cccc(-c2cc(C3CCN(C(=O)Nc4ccccc4Cl)CC3)[nH]n2)c1 |  | -13.2%
CCn1cc(CN2CCC(N3CC(OCC4CC4)C34CCCCC4)CC2)cn1 (centres undefined) | 8.41 µM (active) | 
